Experimental findings from PubChem BioAssay (NCI) are described below.

Compounds without any hit were thinned out: in the full panel of roughly 79,000, 15% have a hit. Unmarked numbers belong to inactive results. Active and inactive are the calls of the source. Rule as the data show it: active = growth inhibition above about 70%; inactive = the rest.

A short description of experiment [1]: NCI Yeast Anticancer Drug Screen. Data for the rad50 strain (AID 155).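 Also: 0% = growth of vehicle-only cultures of the same strain.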 Conditions: S. cerevisiae rad50 strain growth inhibition; at 50.0 µM; hits give high values. The procedure, abridged: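 Cells are treated with compound, grown, and their growth is then scored against vehicle-only cultures of the same repair-deficient yeast strain.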
A short description of experiment [2]: NCI Yeast Anticancer Drug Screen. Data for the mec2-1 strain (AID 157). Conditions: S. cerevisiae mec2-1 strain, at 50.0 µM, hits give high values. The procedure, abridged: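 Mutant yeast (mec2-1) grown with compound; growth inhibition relative to vehicle control reported.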
Experiment [3] is described as follows: NCI Yeast Anticancer Drug Screen. Data for the sgs1 mgt1 strain (AID 161).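 Also: 0% = growth of cultures given vehicle only.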 Conditions: S. cerevisiae sgs1 mgt1 strain, at 50.0 µM, hits give high values. The essentials: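 Growth of a repair-deficient yeast mutant was monitored after compound treatment and expressed as inhibition relative to vehicle-treated cultures.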
Experiment [4] is described as follows: NCI Yeast Anticancer Drug Screen. Data for the cln2 rad14 strain (AID 165).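 Also: 0% = growth equal to vehicle treated cultures.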 Conditions: S. cerevisiae cln2 rad14 strain, at 50.0 µM, hits give high values. The procedure, abridged:
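Readout is yeast growth inhibition versus vehicle-treated controls, using a strain with cln2 and rad14 alterations exposed to compound.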

The nature of experiment [5]: NCI Yeast Anticancer Drug Screen. Data for the bub3 strain (AID 167). Conditions: S. cerevisiae bub3 mutant strain, at 50.0 µM, hits give high values. The essentials:
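Part of a panel of yeast mutants defective in DNA damage repair or cell cycle regulation. Each strain is grown with compound, and inhibition is calculated relative to solvent-treated cultures.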

A short description of experiment [6]: NCI Yeast Anticancer Drug Screen. Data for the mlh1 rad18 strain (AID 175). Conditions: S. cerevisiae mlh1 rad18 strain growth inhibition; at 50.0 µM; hits give high values. The procedure, abridged: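 Genetically defined yeast (DNA repair-deficient) exposed to compounds; growth inhibition determined relative to vehicle.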

Regarding `COc1ccc(/C=C2\C(=O)N(C(=O)Cc3ccccc3)N=C2C)cc1OC`, the growth inhibition in experiment [1] was -20.3%; in experiment [2], -20.2%; in experiment [3], -59.1%; in experiment [4], -16.8%; in experiment [5], -12.4%; in experiment [6], -42.6%.

On to `c1ccc2c(c1)ccc1cc3c(ccc4ccccc43)cc12`, for which the growth inhibition in experiment [1] was 15.3%; in experiment [2] it was -11.3%; in experiment [3], 7.9%; in experiment [4], 13.2%; in experiment [5], 34.6%; in experiment [6], 12.4%.

For `S=C1NNC2(C(=S)N1)c1ccccc1-c1ccccc12`, the growth inhibition in experiment [1] is 32.4%; in experiment [2] it was -11.2%; in experiment [3], 14.6%; in experiment [4] it was 5%; in experiment [5] it was 3.2%; in experiment [6] it was 55.4%.

With `CN(C=O)c1ccc([N+](=O)[O-])cc1`, the growth inhibition in experiment [1] is 7.1%; in experiment [2], -6.5%; in experiment [3], -7.15%; in experiment [4], 5.7%; in experiment [5], 1.4%; in experiment [6] it was -3.4%.

As to `O=C1C(c2ccccc2)=C2c3ccccc3-c3ccccc3C2(O)C1c1ccccc1` (stereo unspecified), the growth inhibition in experiment [1] is 91.8% (active); in experiment [2], 94.8% (active); in experiment [3] it was 94.4% (active); in experiment [4], 91.5% (active); in experiment [5] it was 90.9% (active); in experiment [6] it was 94.2% (active).

Regarding `Cn1c(Cl)cn2c3nc4ccccc4nc3c(=O)c(C#N)c12`, the growth inhibition in experiment [1] is 6.1%; in experiment [2], -29.2%; in experiment [3], -52.1%; in experiment [4], 1.3%; in experiment [5], -18.1%; in experiment [6], -4%.

On to `CCC(C)[N-]c1cccc[n+]1[O-].CCC(C)[N-]c1cccc[n+]1[O-].[Cu+2]` (stereo unspecified), for which the growth inhibition in experiment [1] is 8.3%; in experiment [2], -3.9%; in experiment [3], -9.8%; in experiment [4], -2%; in experiment [5] it was -18.3%; in experiment [6] it was -18.4%.

Consider `OC(c1ccccc1)(c1ccccc1)c1nc2ccccc2[nH]1`, for which the growth inhibition in experiment [1] is 2.7%; in experiment [2], -1.75%; in experiment [3], 14.2%; in experiment [4], -19.8%; in experiment [5], -0.1%; in experiment [6] it was -0.9%.

Regarding `COC(=O)C(C)OC(=O)OCC(C)C` (stereo unspecified), the growth inhibition was -11.1% in experiment [1]; -1.9% in experiment [2]; 0.15% in experiment [3]; -2.95% in experiment [4]; -2.95% in experiment [5]; -11.8% in experiment [6].

As for `O=C(O)/C=C\C(=O)Nc1ccc(C(=O)NCC(=O)O)cc1`, the growth inhibition in experiment [1] is -22.9%; in experiment [2] it was -4.8%; in experiment [3], -0.85%; in experiment [4] it was -20.8%; in experiment [5], -11.8%; in experiment [6] it was -7.05%.

As for `CC(C)(C)NC(=O)NC(C)(C)C`, the growth inhibition is -15.1% in experiment [1]; -7.95% in experiment [2]; 7.3% in experiment [3]; 14.8% in experiment [4]; 20.9% in experiment [5]; 4.45% in experiment [6].

For the compound `CC(=O)OCC1OC(n2c(Br)nc3c(N)ncnc32)C2OC(C)(C)OC12` (stereo unspecified), the growth inhibition in experiment [1] is 14.3%; in experiment [2], 6.2%; in experiment [3], 16.4%; in experiment [4], -2.7%; in experiment [5] it was 1.3%; in experiment [6], -6.55%.

Consider `CC(=O)OC(C(=O)Nc1ncccn1)c1ccccc1` (stereo unspecified), for which the growth inhibition in experiment [1] is -4.7%; in experiment [2] it was -2.8%; in experiment [3], -5.65%; in experiment [4], 11.4%; in experiment [5] it was 4.5%; in experiment [6], -10.9%.

Regarding `CSc1n[nH]c(N)c1C(=O)Nc1ccc(C)cc1`, the growth inhibition in experiment [1] is 19.9%; in experiment [2], 10.8%; in experiment [3] it was 39.5%; in experiment [4] it was 22.4%; in experiment [5] it was 49.2%; in experiment [6], 10.6%.

For the compound `O=c1[nH]c2cc([N+](=O)[O-])ccc2nc1/C(=N/Nc1ccccc1)C(O)c1ccc(C(O)/C(=N\Nc2ccccc2)c2cnc3cc([N+](=O)[O-])ccc3n2)cc1` (stereo unspecified), the growth inhibition in experiment [1] was -4.05%; in experiment [2], -23.9%; in experiment [3], -11.4%; in experiment [4], 5.25%; in experiment [5], -6.45%; in experiment [6], -4.3%.

For the compound `CC(N(N=O)c1cccc(Cl)c1)S(=O)(=O)O` (stereo unspecified), the growth inhibition in experiment [1] was 7.25%; in experiment [2], 4.8%; in experiment [3], -6.45%; in experiment [4] it was 22.6%; in experiment [5] it was 5.55%; in experiment [6] it was -0.4%.

As to `O=C(c1ccc(C2CCCCC2)cc1)C(C(c1ccccc1)N1CCOCC1)N1CCOCC1` (stereo unspecified), the growth inhibition in experiment [1] was -54.7%; in experiment [2], -16.6%; in experiment [3], -19.9%; in experiment [4], -10.6%; in experiment [5] it was -3.75%; in experiment [6], 23.9%.

In the case of `CC1=CN(c2ccccc2)S2=C1c1sc3c(c1N2c1ccc(Br)cc1)CCCC3` (stereo unspecified), the growth inhibition is 0.9% in experiment [1]; -21.9% in experiment [2]; -27.5% in experiment [3]; 14.4% in experiment [4]; 3.15% in experiment [5]; -52.2% in experiment [6].

Consider `CCCCc1[nH]nc(-c2n[nH]c(CCCC)c2C)c1C`, for which the growth inhibition in experiment [1] was 25.4%; in experiment [2], 14.1%; in experiment [3], 28.5%; in experiment [4] it was 7.95%; in experiment [5] it was 18.6%; in experiment [6], 27.9%.

As to `COC(=O)C(/C(=N/N)C(=O)Nc1cccc(O)c1)c1nc2ccccc2[nH]c1=O` (stereo unspecified), the growth inhibition in experiment [1] is -39.1%; in experiment [2] it was -7.65%; in experiment [3], -42%; in experiment [4], -15.2%; in experiment [5], -39.1%; in experiment [6] it was -34.4%.

For the compound `O=c1[nH]c2cc([N+](=O)[O-])ccc2c2ccc(Cl)cc12`, the growth inhibition is 57.4% in experiment [1]; 0% in experiment [2]; 4.85% in experiment [3]; 2.75% in experiment [4]; 6.5% in experiment [5]; 27.6% in experiment [6].
